The list is not random: actives were taken first. Their share in the collection is about 19%.
TDP1 block – qHTS Assay for Inhibitors of Tyrosyl-DNA Phosphodiesterase (TDP1); Tyrosyl-DNA phosphodiesterase 1 (Homo sapiens), Q9NUW8; recombinant TDP1, AlphaScreen DNA substrate cleavage; Potency, µM (titrated, usually from 130 µM), inactives show at the highest dose activity change, negative = inhibition, actives largely listed as inhibitors; 0.28% of 350,000 active; AID 485290, 2010; note: potency is the fitted concentration of half-maximal effect; nearly all actives have a fitted effect of over 40% in size
Target sequence (Q9NUW8 whole entry, looked up): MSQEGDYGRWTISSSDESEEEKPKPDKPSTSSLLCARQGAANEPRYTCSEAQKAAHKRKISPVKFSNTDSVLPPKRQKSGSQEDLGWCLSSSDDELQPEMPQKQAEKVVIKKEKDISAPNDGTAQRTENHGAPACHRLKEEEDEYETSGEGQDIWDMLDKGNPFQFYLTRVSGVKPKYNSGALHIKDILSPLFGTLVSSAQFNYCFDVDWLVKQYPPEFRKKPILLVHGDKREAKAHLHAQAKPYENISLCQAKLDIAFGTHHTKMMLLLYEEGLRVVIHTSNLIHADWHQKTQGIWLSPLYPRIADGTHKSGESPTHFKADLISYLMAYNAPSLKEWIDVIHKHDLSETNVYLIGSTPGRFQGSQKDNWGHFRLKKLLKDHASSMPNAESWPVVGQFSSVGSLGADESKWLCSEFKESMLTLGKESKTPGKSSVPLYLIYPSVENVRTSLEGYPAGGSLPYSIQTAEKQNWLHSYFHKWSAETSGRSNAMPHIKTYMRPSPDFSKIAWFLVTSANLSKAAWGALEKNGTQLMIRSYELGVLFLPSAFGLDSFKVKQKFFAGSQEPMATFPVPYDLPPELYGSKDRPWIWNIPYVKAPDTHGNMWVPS
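E. coli-derived human Tdp1, 1 nM final. Cpd preinc 15 min RT; substrate 15 nM final, 5 min RT; AS bead mix 10 ug/ml final, 10 min RT. Signal loss = tyrosine-FITC cleavage. No-enzyme wells = max signal.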
Giardia kill – Small Molecules that selectively kill Giardia lamblia: qHTS | activity change, % at 7.66 µM, hits read low | Giardia lamblia trophozoite viability | AID 540267, 2011 | 0.15% of 340,000 active; in the data active = activity change below about -80%; inconclusive = between about -30% and that limit;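 note: parasites exposed to compound for two days anaerobically before the ATP read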
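Trophozoite viability was measured as ATP-dependent luminescence, read 15-30 min after reagent addition. Before that, parasites at 100 cells/well were exposed to compounds for 48 h, anaerobically, at 37 deg C.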
TDP1 cell noCPT – qHTS for Inhibitors of human tyrosyl-DNA phosphodiesterase 1 (TDP1): qHTS in cells in absence of CPT | DT40 Tdp1-/- hTDP1 cells, no CPT, ATP luminescence, 48 h | Potency, µM (highest dose often 46.2 µM), without a hit: at the highest dose activity change, negative = growth inhibition, hits mostly inhibitors | 15% of 420,000 active; note: potency is the fitted concentration of half-maximal effect; nearly all actives have a fitted effect of over 55% in size
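Camptothecin absent (DMSO only). Human TDP1-complemented DT40 knockout cells, 400 cells/well, 37 °C for minimum 48 hr; ATP measured via CellTiter-Glo, 30 min dark incubation, luminescence.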
ELG1 DNA repair – qHTS screen for small molecules that inhibit ELG1-dependent DNA repair in human embryonic kidney (HEK293T) cells expressing luciferase-tagged ELG1. HEK293T ELG1-luciferase reporter, luminescence, 16 h; DNA damage induced by 5-fluorouridine. Potency, µM (top dose mostly 46.1 µM), for inactives: at the highest dose activity change, negative = inhibition, actives largely listed as inhibitors. 2.3% of 330,000 active. AID 504467, 2011; note: potency is the fitted concentration of half-maximal effect; nearly all actives have a fitted effect of over 55% in size
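Overnight (16 hr) co-exposure of 2,000 cells/well to 5-fluorouridine and compound at 37 °C preceded detection. Luciferase was quantified via ONE-Glo luminescence; loss of signal denotes inhibition.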
IL-1B inflam inh – qHTS for Inhibitors of Inflammasome Signaling: IL-1-beta AlphaLISA Primary Screen; THP-1 LPS/ATP IL-1B secretion, AlphaLISA, 16 h; active compounds read low; activity change, % at 57.5 µM; 4.7% of 360,000 active; AID 743279, 2014; in the data active = activity change below about -50%; inconclusive = mostly about -30% to -49%
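Secreted IL-1B measured by AlphaLISA bead assay after 16 h compound exposure of THP-1 cells; compounds (final up to 57.5 uM) added 1 h before LPS (250 ng/mL) and ATP (1.25 mM) stimulation; lower signal means less secretion.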
TDP1 cell CPT – qHTS for Inhibitors of human tyrosyl-DNA phosphodiesterase 1 (TDP1): qHTS in cells in presence of CPT | chicken DT40 Tdp1-/-;hTDP1 cells + 20 nM CPT, ATP luminescence, 48 h | Potency, µM (doses to about 46.2 µM), without a hit: top-dose activity change, negative = growth inhibition, actives largely listed as inhibitors | 12% of 420,000 active; note: potency is the fitted concentration of half-maximal effect; nearly all actives have a fitted effect of over 55% in size
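Chicken DT40 Tdp1-/- cells complemented with human TDP1, 400 cells/well, exposed to compounds plus 20 nM camptothecin for at least 48 h at 37 C; viability read as ATP content by CellTiter-Glo luminescence.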
Active calls of the source: *; ? = inconclusive; . = no result given; [ ] = another dose, or the depositor's remark. Unless noted, calls come from the whole dose curve; as a rule, active = well fitted curve in the direction sought with a large enough effect; inconclusive = small, poorly fitted or top-dose-only effect, or another doubt; inactive = no such curve, though single readings can be large; an effect the other way counts as inactive or inconclusive. % is set by controls: 0 for no effect and ±100 for the full control effect.

SMILES	TDP1 block	Giardia kill	TDP1 cell noCPT	ELG1 DNA repair	IL-1B inflam inh	TDP1 cell CPT
CCC1(CC)Cc2ccccc2-c2nc(CN(C)C)[nH]c(=O)c21	.	3.6	16.4µM*	?	-2.5	?
Cc1ccccc1C1CC(=O)Oc2ccc(C(C)(C)C)cc21 (stereo not given)	-6.1%	.	.	.	.	.
O=C(NCCc1ccc(Cl)cc1)c1ccc(Cn2c(=O)[nH]c3ccccc3c2=O)cc1	28.2µM*	.	3.66µM*	.	.	6.51µM*
O=C1CSC(c2ccccc2)N1c1cccnc1 (stereo not given)	5.1%	12.9	-16.4%	5.5%	12.3	-0.2%
Cc1ccc2nc(COC(=O)c3ccc(Cl)nc3)cc(=O)n2c1	-3.0%	-1.6	-1.3%	7.0%	-2.0	11.7%
COc1cc(/C=C2\SC(=S)N(CCC(=O)N3CCCCC3)C2=O)cc(OC)c1OC	0.4%[0.0935 µM]	1.3	?	-20.6%	-101.3*	16.4µM*
O=C(C(c1ccccc1)c1ccccc1)N1CCC(c2nc(-c3ccccc3Cl)no2)CC1	.	4.4	?	.	-12.9	23.1µM*
COC(=O)C1[C@H]2SC(C)(C)C(C(=O)OC)N2C(=O)N1Cc1ccccc1 (stereo not given in full)	.	.	-1.9%	.	.	-6.5%
COc1ccccc1OCCSc1nc2ccccc2n1CC(=O)N1CCOCC1	5.7%	.	?	.	.	-15.3%
O=C(CN1C(=O)NC2(CCCCCCC2)C1=O)Nc1ccc(Cl)cc1	-0.7%	29.7	14.6µM*	2.5%	16.7	13µM*
CCCCCC(O)(c1ccc(OC)cc1)C(CN1CCOCC1)c1ccccc1 (stereo not given)	.	35.2	10.3µM*	-8.3%	-29.9	16.4µM*
COc1ccc(-c2oc3ccccc3c(=O)c2OC(C)=O)cc1	0.0%	11.8	16.4µM*	4.0%	19.2	23.1µM*
COc1cccc(/C=N/Nc2nc(Nc3ccc([N+](=O)[O-])cc3)nc(N3CCCC3)n2)c1O	10.0%	4.0	5.8µM*	6.51µM*	91.1	8.2µM*
CCOCCOC(=O)COc1ccc2c(-c3ccccc3)cc(=O)oc2c1	-1.8%	-12.1	-16.7%	7.7%	26.1	-6.9%
Cc1onc(-c2ccccc2)c1C(=O)NC(=S)NNC(=O)c1ccccc1O	10.7%	-15.7	3.26µM*	2.6%	100.0	3.66µM*
CCOC(=O)c1cnc2ccc(OC)cc2c1Nc1cccc(C(C)=O)c1	-4.0%[12.3 µM]	.	20.6µM*	.	.	16.4µM*
COc1ccc(-c2csc(NC(=O)C3CSC4(C)CCC(=O)N34)n2)cc1OC (stereo not given)	.	-1.1	-4.4%	18.8%	-12.9	-7.3%
O=S(=O)(Nc1cccc2c1ccc1cccn12)c1cccs1	5.2%	8.2	-15.2%	23.8%	-10.9	-11.6%
CCOC(=O)c1c(NC(=O)CSc2cn(CCNC(=O)c3ccccc3F)c3ccccc23)sc2c1CCC2	1.9%	.	?	.	.	?
CCOc1ccc(CCNC(=O)c2ccc(Cl)c(S(=O)(=O)N3CCOCC3)c2)cc1OCC	.	12.5	23.1µM*	16.4µM*	33.6	20.6µM*
OC1(c2ccc3c(c2)CN(Cc2ccco2)CCO3)CCN(c2ccccc2F)CC1	.	.	?	.	.	-1.4%[9.04 µM]
CCOC(=O)c1oc2ccc(S(=O)(=O)N3CCOCC3)cc2c1C	3.8%	-4.3	-12.9%	-1.4%	10.7	-17.5%
COCCNC(=O)Cn1c(=O)n(CCCCCC(=O)NCc2ccccc2Cl)c(=O)c2sccc21	0.9%	.	-28.1%	.	.	?
Cc1ccc(NC(=O)Nc2nnc(N(C)C3CCCCC3)s2)c(Cl)c1	5.7%	.	?	.	.	16.4µM*
